This note sets out measurements from PubChem BioAssay AID2629 (Broad Institute, 2010).

SMILES strings stand for the structures. Screen size: about 320,000 compounds; about 1,900 (0.59%) were called active. The list comes from a sample in which actives are over-represented; it also holds similar structures and randomly drawn compounds. Values without a mark were called inactive. Cut-off read from the data, not from the text of the source: active = inhibition mostly above about 10% (no sharp cut-off); inactive = mostly below about 6.7%.

Chain of Protein LANA1 (Human herpesvirus 8 type P (isolate GK18)) (Q9QR71 whole entry, looked up): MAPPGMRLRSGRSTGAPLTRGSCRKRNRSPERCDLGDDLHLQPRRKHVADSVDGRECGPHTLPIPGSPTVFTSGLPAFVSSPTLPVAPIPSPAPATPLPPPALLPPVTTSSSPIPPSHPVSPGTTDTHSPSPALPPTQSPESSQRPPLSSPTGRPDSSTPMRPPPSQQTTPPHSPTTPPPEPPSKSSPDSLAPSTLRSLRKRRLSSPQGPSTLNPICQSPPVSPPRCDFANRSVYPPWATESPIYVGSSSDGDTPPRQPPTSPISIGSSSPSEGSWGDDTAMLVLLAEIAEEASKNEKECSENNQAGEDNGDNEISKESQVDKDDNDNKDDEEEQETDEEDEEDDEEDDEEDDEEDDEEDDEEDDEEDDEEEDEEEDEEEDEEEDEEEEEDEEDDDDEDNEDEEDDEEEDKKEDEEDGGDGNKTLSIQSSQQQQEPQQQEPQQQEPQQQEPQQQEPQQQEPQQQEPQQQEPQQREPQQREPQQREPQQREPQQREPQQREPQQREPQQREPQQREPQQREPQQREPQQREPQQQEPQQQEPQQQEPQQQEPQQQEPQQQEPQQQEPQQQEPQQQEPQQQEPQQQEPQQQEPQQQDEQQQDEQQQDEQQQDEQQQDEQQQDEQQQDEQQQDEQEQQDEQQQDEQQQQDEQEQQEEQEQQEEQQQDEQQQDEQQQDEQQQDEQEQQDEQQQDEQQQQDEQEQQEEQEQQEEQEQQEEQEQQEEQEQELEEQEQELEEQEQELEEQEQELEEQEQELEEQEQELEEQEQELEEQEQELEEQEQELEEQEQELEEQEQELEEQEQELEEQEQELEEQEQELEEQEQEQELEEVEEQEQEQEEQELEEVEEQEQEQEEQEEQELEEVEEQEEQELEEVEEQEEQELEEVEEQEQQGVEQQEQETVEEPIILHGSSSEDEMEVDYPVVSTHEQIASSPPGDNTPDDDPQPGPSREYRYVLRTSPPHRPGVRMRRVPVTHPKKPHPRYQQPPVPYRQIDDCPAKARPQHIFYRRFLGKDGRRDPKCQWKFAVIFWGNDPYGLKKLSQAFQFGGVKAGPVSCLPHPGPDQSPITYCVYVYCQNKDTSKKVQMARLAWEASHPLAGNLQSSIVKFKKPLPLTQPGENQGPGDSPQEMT

The test has as its target Protein LANA1 (Human herpesvirus 8 type P (isolate GK18)) (UniProt Q9QR71). The experiment in a line: blockers of LANA interaction with H2A/H2B – biochemical, FP readout, HTS, primary screen (AID 2629). Conditions: cell-free LANA-H2A/H2B peptide, fluorescence polarization, stronger effect = higher value, concentration not given here.
Consider `CN(Cc1ccccc1)C(=O)C1CCCN(c2ncnc3c2nc2n3CCCCC2)C1` (centres undefined), for which the inhibition was -6.07%.

`COc1ccc(CCNC(=O)C2CCCN(Cc3nc(-c4cccc(Cl)c4)oc3C)C2)cc1OC` (centres undefined): the inhibition is 2.76%.

In the case of `NC(=O)COC(=O)c1sc2cc(F)ccc2c1Cl`, the inhibition is 0.759%.

Turning to `O=C(CNCc1ccc(F)cc1)Nc1ccccc1-c1ccccc1`, the inhibition is -4%.

In the case of `Cc1ccnc(NC(=O)c2ccc(Cl)c([N+](=O)[O-])c2)c1`, the inhibition is 21.7% (active).

For `CCOc1ccc(C2=CC(c3ccccc3)n3ncnc3N2)cc1` (centres undefined), the inhibition is -0.926%.

On to `Cc1cc(NC(=O)CN2C(=O)NC(CC(C)C)C2=O)no1` (centres undefined), for which the inhibition was -2.81%.

Consider `CCOc1c2ccc(C(=O)NCc3ccc4c(c3)OCO4)cc2nn1C`, for which the inhibition is 19.6% (active).

In the case of `O=CN1CCN(C(=O)c2ccc3c(c2)OCO3)CC1`, the inhibition is 39.6% (active).

Regarding `C=CC[C@@H](CC(=O)N[C@H](CO)Cc1ccccc1)C(=O)N[C@@H](COC(=O)[C@@H](CC=C)Cc1ccc(F)cc1)Cc1c[nH]c2ccccc12`, the inhibition was -2.42%.

In the case of `CC(C)C[C@H]1CN=C(Nc2ccccc2)N1CC1CCCCC1`, the inhibition is -0.894%.

For `O=C(Nc1ccccn1)C1CCN(S(=O)(=O)c2ccc3c(c2)OCCO3)CC1`, the inhibition is 35.5% (active).

For `CC(C)(C)OC(=O)C[C@@H]1C/C=C\C[C@@H](CC(=O)N[C@H](CO)Cc2ccccc2)C(=O)NCCOC1=O`, the inhibition was -192%.

`Cc1cccnc1NC(=O)Cn1c(=O)oc2ccccc21`: the inhibition is 10.8%.

Regarding `CCCCN(C(=O)c1ccc(S(=O)(=O)N2CCOCC2)cc1)C1CCS(=O)(=O)C1` (centres undefined), the inhibition is 3.61%.

On to `CCCCNc1nc2c(c(=O)[nH]c(=O)n2C)n1CCOc1ccccc1`, for which the inhibition was -0.364%.

In the case of `COc1cc(C(=S)N2CCOCC2)ccc1O`, the inhibition was 9.41%.

Consider `Cn1c(=O)c(=O)n(C)c2cc(S(=O)(=O)NCCN3CCN(c4ccccc4F)CC3)ccc21`, for which the inhibition is 2.45%.

With `CCCn1nc2cc(C(=O)NCc3ccccc3)ccc2c1OCC`, the inhibition is 3.43%.

In the case of `COc1ccc(C(=O)Nc2c(N)nc(SCC(=O)Nc3ccc(C(C)=O)cc3)[nH]c2=O)cc1`, the inhibition was 2.95%.

Consider `O=C(/C=C/Nc1ccccc1)c1cnc(-c2ccccc2)s1`, for which the inhibition is 0.792%.

As for `CC(C)Oc1ccc(C(=O)NC(C)(C)CO)cc1`, the inhibition was 2.55%.

`CCc1ccc2nc3sc(C(=O)Nc4nnc(CC)s4)c(N)c3cc2c1`: the inhibition was -1.19%.

As to `CC(=O)COc1ccc2c(-c3ccccc3)cc(=O)oc2c1`, the inhibition is 4.47%.
